Where “and” joins values, the source holds several entries; their conditions need not be identical. Equal entries are not always repeated. Results filed as inconclusive are left out. Calls of active or inactive are those of the source. Calls come from the whole dose curve; as a rule, active = well fitted curve in the direction sought with a large enough effect; inconclusive = small, poorly fitted or top-dose-only effect, or another doubt; inactive = no such curve, though single readings can be large; an effect the other way counts as inactive or inconclusive.
Tests used:
[1] = P-glycoprotein substrates identified in KB-8-5-11 adenocarcinoma cell line, qHTS therapeutic library screen (AID 1346987); settings: KB-8-5-11 (P-gp overexpressing) viability, CellTiter-Glo, 72 h; series mostly up to 44.5 µM; note: nearly all actives have a fitted effect of over 65% in size
Outline: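 Human cervical adenocarcinoma KB-8-5-11 cells, selected in colchicine to over-express P-gp and assayed without it, were exposed for 72 h to titrated compounds. An ATP-based luminescent viability signal gave AC50.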

[2] = NS1 protein of Zika virus - qHTS assay to identify small molecule inhibitors in human HEK 293 cells (AID 1347053); settings: HEK293 ZIKV MR766 infection, NS1 TR-FRET, 24 h; series mostly up to 46.1 µM; note: nearly all actives have a fitted effect of over 55% in size
Outline: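 TR-FRET signal from two anti-ZIKV NS1 antibodies quantified NS1 in HEK 293 cells 24 h after MR766 infection at MOI = 0.5; compounds were added 1 h before virus. Uninfected cells and infected cells defined the NS1 normalization range.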

[3] = qHTS of pediatric cancer cell lines to identify multiple opportunities for drug repurposing: Primary screen for TC32 cells (AID 1347089); settings: TC32 Ewing sarcoma viability, CellTiter-Glo luminescence, 48 h; series mostly up to 45.8 µM; note: nearly all actives have a fitted effect of over 60% in size
Outline: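 Luminescent CellTiter-Glo read-out of metabolically active TC32 cells after 48 h compound exposure. Primary: MIPE 11-point, 0.78 nM–46 µM; NPC 8-point, 0.59 nM–46 µM. Confirmatory: 11-point dilutions.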

[4] = qHTS of pediatric cancer cell lines to identify multiple opportunities for drug repurposing: Primary screen for DAOY cells (AID 1347090); settings: DAOY medulloblastoma viability, CellTiter-Glo luminescence, 48 h; series mostly up to 46 µM; note: nearly all actives have a fitted effect of over 55% in size
Outline: (§1)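 Eight- or eleven-point concentration series, 48 h treatment at 37 degrees C in growth media; readout CellTiter-Glo luminescence. Potency and efficacy were taken from the concentration-response curves.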

[5] = qHTS of pediatric cancer cell lines to identify multiple opportunities for drug repurposing: Primary screen for SJ-GBM2 cells (AID 1347091); settings: SJ-GBM2 viability, CellTiter-Glo luminescence, 48 h; series mostly up to 46 µM
Outline: as §1

Measured: Potency
Potency is the fitted concentration of half-maximal effect.

O=C(O)CCCCCC(=O)NN=C1CCCC1
inactive: [1] | [2] | [3] | [4] | [5]

C=C(C)[C@@H]1CC[C@]2(C)CC[C@]3(C)[C@H](CC[C@@H]4[C@@]5(C)CC[C@H](O)C(C)(C)[C@H]5CC[C@]43C)[C@@H]12
inactive: [1] | [2] | [3] | [4] | [5]

Cc1cnc(Nc2ccc(N3CCN(C)CC3)cc2)nc1Nc1cccc(S(=O)(=O)NC(C)(C)C)c1
active: [1] 11.8 µM and 7.31 µM | [2] 16.6 µM | [3] 10.4 µM | [4] 14.8 µM

C[C@@H]1CC[C@@]2(OC1)OC1CC3C4CC=C5CC(O)CCC5(C)C4CCC3(C)C1[C@@H]2C (stereo not given in full)
inactive: [1] | [2] | [3] | [4] | [5]

O=[N+]([O-])c1cn2c(n1)OC[C@@H](OCc1ccc(OC(F)(F)F)cc1)C2
inactive: [1] | [2] | [3] | [4]

O=C(O)CCCCC(CCSCc1ccccc1)SCc1ccccc1 (stereo not given)
active: [4] 23.5 µM
inactive: [1] | [2] | [3]

NC(=O)c1cccc(-c2cccc(OC(=O)NC3CCCCC3)c2)c1
inactive: [1] | [2] | [3] | [4]

CC1(C)O[C@@H]2C[C@H]3[C@@H]4CCC5=CC(=O)C=C[C@]5(C)[C@@H]4[C@@H](O)C[C@]3(C)[C@]2(C(=O)CO)O1
inactive: [1] | [2] | [3] | [4]

C[C@H]1O[C@H](O[C@H]2[C@H](O)[C@@H](O)[C@@H](O[C@H]3[C@H](O)[C@@H](O)C(O)O[C@H]3CO)O[C@H]2CO)[C@H](O)[C@@H](O)[C@H]1N[C@H]1C=C(CO)[C@@H](O)[C@H](O)[C@@H]1O (stereo not given in full)
inactive: [1] | [2] | [3] | [4]
active: [5] 4.69 µM
